Compounds with a hit are over-represented: about 3% of the library has one in this group of screens.
L929 necroptosis – blocks zVAD induced death of L929 cells; viability rescue, % at 10 µM; 220,000 compounds, 0.38% hits; L929 zVAD necroptosis rescue, ATP luminescence, 24 h; with zVAD 60 µM;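 active means activation, scaled between plate controls, above about 75%, limit read from the data; inactive means activation under that limit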;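 further: 0% = zVAD with DMSO and 100% = DMSO alone without zVAD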
14-3-3 Bad inh – disrupts binding of bovine 14-3-3 zeta to phospho-Bad peptide; P63103; TR-FRET 14-3-3zeta/Dy647-pBad peptide displacement, 1 h; inhibition, % at 21.7 µM; 220,000 compounds, 0.71% hits; AID 781;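 active means inhibition above about 70%, limit read from the data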;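 further: 0% = full 14-3-3 plus peptide FRET controls and 100% = background without 14-3-3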
ROMK mod – modulators of human ROMK potassium channel | P48048 | Tet-inducible ROMK, thallium flux fluorescence; actives lie on both sides | B-score at 10 µM | 130,000 compounds, 2% hits | AID 1918;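 active means signal ratio slope over the read window, or its plate-corrected B-score, at least 3 SD from the plate mean, either direction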;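 further: B-score of the F/F0 ratio slope over 7 to 12 s after thallium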
Target sequence (P48048 whole entry, looked up): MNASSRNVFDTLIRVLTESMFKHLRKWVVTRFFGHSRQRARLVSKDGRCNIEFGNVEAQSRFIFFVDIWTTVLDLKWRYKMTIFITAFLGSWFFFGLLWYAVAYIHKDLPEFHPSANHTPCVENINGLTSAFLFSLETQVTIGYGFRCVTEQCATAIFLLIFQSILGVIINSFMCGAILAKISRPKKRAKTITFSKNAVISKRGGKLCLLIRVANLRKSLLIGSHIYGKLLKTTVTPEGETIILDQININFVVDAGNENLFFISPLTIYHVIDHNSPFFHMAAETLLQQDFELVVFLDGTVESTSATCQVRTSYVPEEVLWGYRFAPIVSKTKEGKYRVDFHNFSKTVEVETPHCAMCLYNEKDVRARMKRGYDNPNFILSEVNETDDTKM
TNF necrop inh – TNF-alpha cell death inhibition in Jurkat FADD-/- cells; Jurkat FADD-/- TNF necroptosis rescue, ATP luminescence, 24 h; 0 = TNF only, 100 = no-TNF cells; activation (protection from cell death), % at 10 µM; 220,000 compounds, 0.068% hits; AID 463075;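 active means activation, meaning protection from cell death, of at least 50% relative to plate controls; inactive means activation below 50%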;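 further: necroptosis triggered by 40 ng/mL TNF-alpha added together with compound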
m-calpain inh – inhibitors of pig calpain II. purified calpain II, fluorogenic peptide substrate, 30 min. inhibition, % at 16 µM. 220,000 compounds, 0.37% hits;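 active means inhibition above about 50%, limit read from the data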
Efa HMGR inh – inhibitors of class II HMG-CoA reductase from Enterococcus faecalis | purified E. faecalis HMGR, NADPH absorbance 340 nm kinetic | inhibition, % at 10 µM | 190,000 compounds, 0.41% hits | AID 1066;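 active means inhibition above a set limit, the median over all tested compounds plus 3 SD, cut at about 9.5% in these data; inconclusive means no clear call, values can overlap the other calls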;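 further: enzyme runs in reverse so mevalonate oxidation gives rising NADPH absorbance; 0% = complete reaction with DMSO and 100% = background rate lacking mevalonate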
ROMK retest – human ROMK channel modulation, retest confirmation | shares compounds with ROMK mod | ROMK thallium flux, fluorescence ratio; active compounds read low | normalized thallium flux (F/F0 slope) at 10 µM | 3,000 compounds, 54% hits | AID 1917;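 active means Flux at 10 µM at least 3 SD below or above vehicle control mean in one or both replicates; inconclusive means no clear call, values can overlap the other calls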
* marks the source's active call; other numbers are inactive results; u = inconclusive; x = no result shown.

SMILES	L929 necroptosis	14-3-3 Bad inh	ROMK mod	TNF necrop inh	m-calpain inh	Efa HMGR inh	ROMK retest
N=c1n(Cc2ccccc2)c2ccccc2n1Cc1ccccc1	0	-2	-3.6*	0	-14	1	u
Cc1cc(CSc2nc(C)cc(=O)[nH]2)c2ncccc2c1	1	-9	-11*	2	-16	-5	0.078
O=C(O)c1ccc(COc2ccc(Cl)cc2)o1	0	4	x	0	-4	-7	u
CCOc1ccc(OCCCCNCCN)cc1	-1	24	0.34	0	14	-7	x
COc1ccc(-n2c(SCC(=O)Nc3ccc(Br)cc3)nc(O)cc2=O)cc1	1	-3	-0.065	3	-23	x	x
COc1ccc(C(=O)/C=C/C(=O)N(CC(=O)NC2CCCCC2)Cc2cccs2)c(O)c1	16	2	-0.14	-12	-45	-6	x
O=C(NNC(=S)Nc1ccc(Br)cc1Cl)c1ccncc1	-2	1	6*	-9	-10	0	0.11*
Oc1c(Br)cc(Br)cc1C=NCc1ccc(F)cc1	8	39	3.3*	0	28	-8	0.12*
COc1ccccc1NC(=O)CN1CC(=O)Nc2ccccc21	2	-8	-0.069	1	-2	5	x
CCN(CC(=O)Nc1cc(OC)ccc1OC)Cc1nc2ccccc2c(=O)[nH]1	0	-5	2.8*	2	2	-1	0.07
O=C(CNCC1CCCO1)Nc1ccc(N2CCCCCC2)cc1 (centres undefined)	9	x	-1.7	3	-14	-1	x
Cc1ccc(-n2ncc(C(=O)Nc3cc(Cl)ccc3Cl)c2C2CCNCC2)cc1	0	-7	-6.2*	0	15	-3	0.058*
CC(C)c1ccc(OCc2ccc(C(=O)O)o2)cc1	0	3	x	1	-1	x	x
Cc1ccc(/C=C/C(=O)Nc2sc3c(c2C#N)CCCC3)o1	0	4	x	1	-127	-3	x
O=C1CC(c2ccc(Cl)c(Cl)c2)CC(O)=C1C=NCCN1CCNCC1 (centres undefined)	2	-11	x	0	-34	1	0.057*
Cc1cccc(OCc2n(CC(=O)OC3CC(C)CCC3C(C)C)c3ccccc3[n+]2C)c1 (centres undefined)	24	-15	-6.2*	-14	-23	-4	0.037*
O=C(N/N=C/c1ccsc1)c1cc(-c2cccs2)nc2ccccc12	1	1	1.4	-3	-73	-4	x
Cc1ccc(S(=O)(=O)N2CCN(C(=O)CSc3nc4ccccc4o3)C2)cc1	0	5	x	-2	-4	-9	x
CC(=O)c1sc(NC(=O)c2c(F)cccc2F)nc1-c1ccccc1	3	-1	-12*	1	33	0	0.078
CCSc1nc2ccccc2c(=O)n1CCc1ccc(OC)c(OC)c1	-1	-2	x	-1	8	x	0.082
C=CCn1c(SCC(=O)N2CCc3ccccc3C2)nc2sc(CC)cc2c1=O	-1	-12	x	-4	23	-10	0.082
COC1=C/C(=C/c2c(N)n3cc(C)sc3nc2=O)C=CC1=O	0	3	-2.7	0	6	-1	x
COc1ccc(C(=O)NNC(=O)c2ccc(S(=O)(=O)N3CCCCC3)cc2)cc1	7	-13	0.54	2	-2	-4	x
C#CCOCCOCCOCCNc1nc(N2CCN(C(=O)[C@H](Cc3cc4ccccc4[nH]3)n3cc([C@@H](N)Cc4ccc(O)cc4)nn3)CC2)nc(N2CCN(C(=O)[C@H](Cc3cc4ccccc4[nH]3)n3cc([C@@H](N)CC(C)C)nn3)CC2)n1	0	36	x	9	-97	x	0.045*
COc1cccc(N(C(=O)CCl)C(C(=O)NCCc2ccccc2)c2cccs2)c1 (centres undefined)	0	-14	-2.8	-13	-11	0	x
SMILES	L929 necroptosis	14-3-3 Bad inh	ROMK mod	TNF necrop inh	m-calpain inh	Efa HMGR inh	ROMK retest
COc1ccc(NC(=O)CCN2CCN(S(=O)(=O)c3cc(Cl)ccc3OC)CC2)cc1	0	7	-3.3*	1	-26	1	0.061*
COc1ccc(/C=N/NC(=O)c2cccnc2)cc1COc1ccc(NC(C)=O)cc1	0	-1	3.9*	-15	5	x	u
COCCN(CC(=O)NC1CCCCC1)C(=O)/C=C/C(=O)c1ccc(OC)cc1O	1	3	-5*	-14	-36	-1	0.053*
CCOC(=O)CSc1nc2c(sc(=S)n2Cc2ccco2)c(=O)n1-c1ccccc1	-1	-14	-0.42	-2	-50	-3	x
O=C(CCn1c2c(c3ccccc31)CCCC2)NNC(=O)c1ccccc1C(=O)O	0	7	x	1	-4	x	0.079
c1ccc(-c2nc3nonc3nc2-c2ccccc2)cc1	58	1	-4.2*	-11	26	-7	0.063*
CCc1cccc(CC)c1NC(=S)NCc1nc2ccccc2[nH]1	2	-10	-0.41	-1	0	4	x
Cn1c(C23CC4CC(CC(C4)C2)C3)n[nH]c1=S	0	2	x	1	0	0	x
COc1cc(C2CC(=O)c3c([nH]c(C(=O)OCCOC(C)C)c3C)C2)cc(OC)c1OC (centres undefined)	0	14	x	-7	-1	3	0.063*
COc1ccc(Oc2ccccc2C=O)cc1	1	-6	x	-11	3	-1	u
C=CCn1c[n+](CC(=O)c2ccc(Br)s2)c2ccccc21	12	-2	x	1	-22	3	x
NC(N)=N/N=C/c1ccc2cccc(OCc3ccccc3)c2n1	12	1	-3.7*	-12	-299	x	0.049*
NCCNc1ccc([N+](=O)[O-])c(NC2CC2)c1	0	4	-0.89	4	10	-1	x
Cc1nn(Cc2cccc(F)c2)c(C)c1NC(=O)c1c(Cl)cnn1C	0	4	x	1	0	-3	x
COC(Cc1n[nH]c(=S)n1-c1ccccc1)OC	0	76*	x	-2	-4	-2	0.073
COC(=O)c1c(NC(=O)C2CC(=O)NN2Cc2ccccc2)sc(C)c1C (centres undefined)	0	8	x	-3	-19	4	x
O=c1[nH]c2ccc(S(=O)(=O)NCCO)cc2[nH]1	6	-8	1.5*	1	-4	-2	0.075
CCn1c(CNC(=O)c2cccs2)n[nH]c1=S	0	-1	0.17	1	-8	1	x
O=C(Nc1ccc(S(=O)(=O)Nc2ccc(F)cc2)cc1)c1ccc(CN2CCOCC2)cc1	3	-7	-3.4*	-6	-15	-8	u

Screens (PubChem)
